CYP2C9 act: increases human cytochrome P450 2C9 activity | P11712 | recombinant CYP2C9, luciferin-H conversion, luminescence; stronger effect = higher value; factor 1 = untreated enzyme, 0 = blocked | activation factor at 5 µM | hit rate 1.4% among 96,000 | AID 1024;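 active means activation factor of 2 or more for CYP2C9 at a 5 µM dose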;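 further: 0 = sulfaphenazole-blocked wells and 1 = vehicle-only wells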
CYP2C19 activ: activators of human cytochrome P450 2C19; recombinant CYP2C19, luciferin-H EGE luminescence; stronger effect = higher value; 0 = fully inhibited enzyme, 1 = untreated enzyme; activation factor at 5 µM; 96,000 tested, under 10 active; AID 1025;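 active means activation factor of at least 2 at 5 µM in the primary screen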;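 further: 0 = wells with 2.5 mM tranylcypromine and 1 = vehicle-only wells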
Target sequence (P33261 whole entry, looked up): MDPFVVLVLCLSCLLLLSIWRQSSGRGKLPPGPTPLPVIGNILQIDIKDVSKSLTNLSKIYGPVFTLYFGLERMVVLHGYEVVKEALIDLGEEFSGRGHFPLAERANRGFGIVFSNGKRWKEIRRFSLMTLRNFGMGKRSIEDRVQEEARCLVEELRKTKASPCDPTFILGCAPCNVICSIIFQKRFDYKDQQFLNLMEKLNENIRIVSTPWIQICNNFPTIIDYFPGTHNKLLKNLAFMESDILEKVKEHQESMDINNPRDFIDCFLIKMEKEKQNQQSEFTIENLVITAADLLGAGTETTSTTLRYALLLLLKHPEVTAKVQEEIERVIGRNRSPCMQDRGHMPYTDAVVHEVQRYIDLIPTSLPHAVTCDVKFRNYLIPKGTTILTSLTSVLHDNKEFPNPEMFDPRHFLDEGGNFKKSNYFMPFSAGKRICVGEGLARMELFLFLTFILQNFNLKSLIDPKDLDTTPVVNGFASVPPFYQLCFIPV
PTK2B oligo ant: antagonists of human Pyk2 oligomerization | z-score (the deposit names both 25 µM and 10 µM) | hit rate 0.83% among 99,000 | Q14289 | Q293 cells, Pyk2 FERM NanoBiT luminescence; stronger effect = lower value;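 active means Z-score of -3 or lower, scaled per plate to the spread of control and sample wells; inactive means z-score above -3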;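 further: negative z-score means lost luminescence so less FERM oligomerization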
CYP2C19 inhib: human CYP2C19 inhibition; hit rate 21% among 96,000; P33261; CYP2C19 Supersomes, luciferin-H EGE luminescence, 30 min; AID 778; inhibition, % at 5 µM;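 active means CYP2C19 inhibition above a set limit at 5 µM in the primary screen, cut at about 50% in these data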;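 further: plate controls were negative control wells for no effect and 2.5 mM tranylcypromine positive control for full effect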
CYP2C9 inhib: inhibitors of human CYP2C9; P11712; CYP2C9 Supersomes, luciferin-H conversion, luminescence; inhibition, % at 5 µM; hit rate 20% among 96,000;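 active means blocking of liver enzyme CYP2C9 beyond about 50% at 5 µM, limit read from the data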
Cav32 inh: inhibitors of human Cav3.2 T-type calcium channel. hit rate 4% among 100,000. B-score at 10 µM. Cav3.2-expressing cells, Fluo-4 calcium fluorescence FDSS; stronger effect = lower value. O95180;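 active means single-dose well whose peak fluorescence ratio is a statistical outlier from its plate by either plate-standardised score or position-corrected B-score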
Starred values were filed as active, the others as inactive; · = no result shown. The list is not random: actives were taken first. Their share in the collection is about 27%.

SMILES | CYP2C9 act | CYP2C19 activ | PTK2B oligo ant | CYP2C19 inhib | CYP2C9 inhib | Cav32 inh
Cc1cccc(NC(=O)c2cc3n(n2)C(C(F)(F)F)CC(c2ccc4c(c2)OCO4)N3)c1 (stereo not drawn) | 0.1 | 0.6 | -0.05 | 39 | 87* | -7.3*
CCCCN1C(=O)C(O)=C(C(C)=O)C1c1ccccc1 (stereo not drawn) | 1 | 1.1 | -0.63 | -10 | 3 | 0.88
Cc1c(Cl)cccc1NC(=S)NCc1ccccc1 | · | · | -0.2 | · | · | -2
CCCCN(CC)C(=O)c1ccc(Cl)c(Cl)c1 | 1 | 0.2 | 0.79 | 84* | 1 | -2.7
CC(=O)c1cn(CC(=O)NCC2CCCO2)c2ccccc12 (stereo not drawn) | 1 | 0.8 | 0.24 | 17 | -2 | 0.61
CCn1c(=O)c(C(=O)CN2CCOCC2)c(N)n(Cc2ccccc2)c1=O | 1.2 | 1.2 | 0.05 | -19 | -18 | 0.34
CCn1c(SCC(=O)N/N=C/C=C\c2ccccc2[N+](=O)[O-])nc2ccccc21 | 1.5 | 1 | -1.6 | -5 | -51 | 0.62
CCc1ccc(CNC(=O)CN2C(=O)COc3ccccc32)cc1 | 1.6 | 0.3 | -0.57 | 72* | -62 | -0.62
COC(=O)c1ccc(C)c(NS(=O)(=O)c2ccc(OC)c(OC)c2)c1 | 0.4 | 0.2 | 0 | 82* | 58* | 0.094
Cc1cc(C)cc(OC(=O)N2CCOCC2)c1 | 0.7 | 0.9 | -0.1 | 5 | 30 | 0.73
C#Cc1ccc([C@@H]2C=C(C(=O)N3CCOCC3)O[C@H](OCc3ccc(CO)cc3)C2)cc1 | · | · | · | · | · | -0.18
CC1CN(C(=O)CSc2nc(-c3ccccc3)cs2)CC(C)O1 (stereo not drawn) | 0.9 | 0.1 | 0.59 | 93* | 8 | -0.24
CCc1ccc(C2CC(c3ccc(Cl)cc3)n3nc(N)nc3N2)cc1 (stereo not drawn) | · | · | · | · | · | 0.0084
CCN(CC(=O)NCCc1ccc(S(N)(=O)=O)cc1)Cc1nc2cc(OC)c(OC)cc2c(=O)[nH]1 | 1.2 | 1 | -1.3 | -1 | -19 | 0.36
N#CC1=C(SCC(=O)NC23CC4CC(CC(C4)C2)C3)NC(=O)C(C#N)C12CCCCC2 (stereo not drawn) | · | · | -3.3* | · | · | -3.2*
CCOc1ccc(N2C(=O)C(Cl)=C(Nc3ccccc3O)C2=O)cc1 | 1 | 0.9 | -0.69 | 14 | -4 | -0.17
COc1ccc(N2CCN(c3oc(COc4ccc(Cl)cc4)nc3C#N)CC2)cc1 | 0.5 | 0.6 | 0.14 | 35 | 50* | -6.1*
Cc1ccc(C)c(N2CCN(C(=O)C3CCCN(S(=O)(=O)c4c(C)noc4C)C3)CC2)c1 (stereo not drawn) | 0.1 | 0.3 | · | 74* | 93* | -1.8
COCCn1nnnc1CN(Cc1ccco1)Cc1cc2cc3c(cc2[nH]c1=O)OCO3 | 1 | 0.9 | -0.13 | 10 | -4 | -0.17
Cc1ccc2nc(/C(C#N)=C\c3cc(C)n(-c4cccc([N+](=O)[O-])c4)c3C)[nH]c2c1 | 0.2 | 0.5 | -0.06 | 48 | 84* | -6.1*
Cc1cccc2nc(CSc3nnnn3-c3ccccc3)cn12 | 0.6 | 0.2 | 0.6 | 84* | 37 | 0.42
COc1ccc(/C=C/C(=O)OC(C)CN2CCOCC2)cc1 (stereo not drawn) | 0.9 | 1 | -0.5 | -4 | 14 | 0.79
COc1ccc(N(CC(=O)NC2CCCC2)C(=O)c2ccc(N3CCCCC3)nc2)cc1 | 0.2 | 0.9 | 0.55 | 11 | 78* | -1.6
COc1ccc(C(=O)N2CCc3cc(OC)c(OC)cc3C2c2cccc([N+](=O)[O-])c2)cc1OC (stereo not drawn) | 0.3 | 0.8 | 0.12 | 19 | 69* | ·
O=C(CSCC(=O)N1CCCCC1)Nc1nc(-c2ccc(Cl)s2)cs1 | 0.5 | 0.4 | · | 58* | 47 | -5.2*
SMILES | CYP2C9 act | CYP2C19 activ | PTK2B oligo ant | CYP2C19 inhib | CYP2C9 inhib | Cav32 inh
O=C(CCNS(=O)(=O)c1cccs1)NCc1cccs1 | 0.8 | 0.5 | 0.13 | 47 | 18 | 0.055
CCC1CCCCN1C(=O)Cn1c(=O)n(CCC(=O)NCc2ccco2)c(=O)c2sccc21 (stereo not drawn) | 0.5 | 1 | 1.1 | 5 | 45 | 0.74
O=C(NCCN1CCOCC1)C1CC(=O)N(c2ccc(F)c(Cl)c2)C1 (stereo not drawn) | 1.1 | 1 | 0.77 | 2 | -15 | 0.32
Cc1ccccc1NC(=O)c1ccc(F)c(S(=O)(=O)N2CCN(c3ccccn3)CC2)c1 | 0.7 | 1 | -0.97 | 2 | 26 | -0.46
Nc1cc(C(=O)N2CCCC2)cc(C(=O)N2CCCC2)c1 | 1 | 1 | 0.13 | 0 | -3 | 0.093
CCn1c(=O)n(CC)c2cc(S(=O)(=O)NCCOc3ccccc3)c(C)cc21 | 0.3 | 0.5 | -0.41 | 51* | 72* | -0.28

Screening data as filed in PubChem BioAssay.
